Screening data: PubChem BioAssay, National Center for Advancing Translational Sciences (NCATS)
D2 ag-1: HTS Assay for Allosteric Agonists of the Human D2 Dopamine Receptor: Primary Screen for Agonists; HEK293 T-REx D2 cells, calcium flux agonist mode; activation, % at 2 µM; actives 0.53% (n = 340,000); AID 485358, 2010;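 active = activation over 3 SD above normal in the single-dose calcium agonist read, cut at about 30% in these data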; note: 0% is about no effect
Target sequence (P14416 whole entry, looked up): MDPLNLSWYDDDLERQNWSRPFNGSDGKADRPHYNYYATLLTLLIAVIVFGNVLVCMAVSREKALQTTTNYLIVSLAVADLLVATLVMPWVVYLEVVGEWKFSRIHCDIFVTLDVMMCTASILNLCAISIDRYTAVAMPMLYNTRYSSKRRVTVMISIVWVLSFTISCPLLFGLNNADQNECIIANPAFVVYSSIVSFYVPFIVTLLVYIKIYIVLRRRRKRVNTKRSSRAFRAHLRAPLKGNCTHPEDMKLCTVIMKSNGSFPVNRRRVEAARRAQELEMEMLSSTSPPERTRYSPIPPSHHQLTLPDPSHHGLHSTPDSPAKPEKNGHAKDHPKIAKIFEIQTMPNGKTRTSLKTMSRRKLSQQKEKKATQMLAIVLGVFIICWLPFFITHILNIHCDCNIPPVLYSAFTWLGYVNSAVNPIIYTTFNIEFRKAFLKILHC
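Tetracycline-induced HEK293 Trex cells with D2 receptor force-coupled to calcium signaling, plated overnight at 30 C and loaded with no-wash calcium dye. Calcium flux read kinetically for 180 s after compound addition; responses flag agonists.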
D2 PAM-1: HTS Assay for Positive Allosteric Modulators of the Human D2 Dopamine Receptor: Primary Screen for Potentiators | AID 485347, 2010 | actives 0.34% (n = 340,000) | D(2) dopamine receptor (Homo sapiens), P14416 | HEK293 T-REx D2, calcium flux, EC20 dopamine potentiation | potentiation, % at 10 µM;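 active = potentiation over 3 SD above the plate norm, cut at about 30% in these data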; note: 0% is about no effect
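Primary screen. Calcium kinetics in induced HEK293 T-REx D2 cells: compound pre-addition 180 s, EC20 dopamine, 180 s more.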
D2 ag-2: Beta-Arrestin HTS for Positive Allosteric Modulators of the Human D2 Dopamine Receptor: Agonists; actives 0.084% (n = 360,000); D(2) dopamine receptor (Homo sapiens), P14416; activation, % (test concentration not listed); AID 624465, 2012; DiscoveRx PathHunter D2 beta-arrestin, luminescence, 90 min; 100% = 57 uM dopamine signal; in the data active = activation above about 40%; inconclusive = between about 15% and that limit
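Agonist mode: compounds alone added to overnight-plated D2 PathHunter cells for 90 min at 37 C, with 57 uM final dopamine (EC100) defining full response. Beta-arrestin recruitment detected by chemiluminescent reagent, read after 1 h at ambient temperature.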
D2 antag: HTS Assay for Allosteric Antagonists of the Human D2 Dopamine Receptor: Primary Screen for Antagonists; AID 485344, 2010; HEK293 TREx D2 cells, calcium flux, dopamine EC80; actives 2% (n = 340,000); D(2) dopamine receptor (Homo sapiens), P14416; inhibition, % at 10 µM; in the data active = inhibition above about 30%; inactive = below that, where a call was filed; note: 0% is about no effect
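Measurement of antagonist activity uses fluorescent calcium dye in inducible HEK293 T-REx D2 cells: 10 s baseline, compound addition with 180 s read, EC80 dopamine addition with a further 180 s read.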
D2 PAM-2: Beta-Arrestin HTS for Positive Allosteric Modulators of the Human D2 Dopamine Receptor: Potentiators. actives 0.23% (n = 360,000). potentiation, % (test concentration not listed). AID 624464, 2012. DiscoveRx D2 beta-arrestin cells, luminescence, 90 min; 100% = 57 uM dopamine signal. D(2) dopamine receptor (Homo sapiens), P14416; in the data active = potentiation above about 50%; inconclusive = mostly about 30% to 49%
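PathHunter beta-arrestin assay in DiscoveRx D2 cells. Compounds were added with an EC20 of dopamine (50 nM final) for 90 min at 37 deg C. Luminescence was read 1 h after detection reagent, with 57 uM dopamine as the EC100 control.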
An asterisk follows results filed as active; ! = a repeat was not active. Hits are enriched below; roughly 2.4% of the tested compounds scored in any of these assays.

What do the screens show for `COc1ccc(OCC(=O)NCCCN2CCOCC2)cc1`?
D2 ag-1: 1; D2 PAM-1: -4; D2 ag-2: 2; D2 antag: 32*; D2 PAM-2: -4

Results for Nc1c(C(=O)c2ccc(Br)s2)oc2ccccc12 ?
D2 ag-1: 0; D2 PAM-1: -9; D2 ag-2: -4; D2 antag: 45*; D2 PAM-2: -6

How did CC(=O)n1c2ccccc2c2nc(NC(C)C)sc21 do in these assays?
D2 ag-1: 0; D2 PAM-1: 19; D2 ag-2: -5; D2 antag: -1; D2 PAM-2: 67*

Results for OC1(c2ccc(Cl)cc2)CCN(Cc2cn[nH]c2-c2ccccc2)CC1 ?
D2 ag-1: 0; D2 PAM-1: -22; D2 ag-2: 3; D2 antag: 84*; D2 PAM-2: -14

What do the screens show for `Cc1ccc(C(=O)NC(=S)Nc2ccc(Oc3ccc(Cl)cc3)cc2)cc1`?
D2 ag-1: 0; D2 PAM-1: 37*; D2 ag-2: -3; D2 antag: 0; D2 PAM-2: -4

How did Cc1cnc(C(=O)Nc2ccccc2-c2nnn(CC(=O)NC3CCCC3)n2)cn1 do in these assays?
D2 ag-1: 0; D2 PAM-1: -2; D2 ag-2: 2; D2 antag: 30*; D2 PAM-2: -18

How did CC1CCN(S(=O)(=O)c2ccc3ncn(CC(=O)N4CCN(C)CC4)c(=O)c3c2)CC1 do in these assays?
D2 ag-1: 0; D2 PAM-1: 12; D2 ag-2: -5; D2 antag: 48*; D2 PAM-2: -4

Results for N/C(Cc1ccc([N+](=O)[O-])cc1)=N\OC(=O)c1ccc(Br)o1 ?
D2 ag-1: -1; D2 PAM-1: -5; D2 ag-2: inconclusive; D2 antag: -2; D2 PAM-2: 132*

Results for Cc1ccc(C(=O)NCc2ccccc2F)cc1S(=O)(=O)N1CCCC1 ?
D2 ag-1: 1; D2 PAM-1: 12; D2 ag-2: 2; D2 antag: -30; D2 PAM-2: -10

Results for O=c1[nH]c(C2CCN(S(=O)(=O)c3ccc(C(F)(F)F)cc3)CC2)nc2c1nnn2Cc1cccc(F)c1 ?
D2 ag-1: 1; D2 PAM-1: 0; D2 ag-2: -2; D2 antag: -12; D2 PAM-2: -13

What do the screens show for `N#C/C(=C\c1ccc(-c2ccccc2[N+](=O)[O-])o1)C(=O)Nc1nc(-c2cccs2)cs1`?
D2 ag-1: 0; D2 PAM-1: 16; D2 ag-2: -9; D2 antag: 32*; D2 PAM-2: -38

What do the screens show for `CCCN(CC(=O)Nc1ccccc1OC)C(=O)c1ccncc1`?
D2 ag-1: -1; D2 PAM-1: -3; D2 ag-2: -2; D2 antag: -2; D2 PAM-2: -5

Results for COCCCNc1nc(N)c([N+](=O)[O-])c(NC2CCCCC2)n1 ?
D2 ag-1: 4; D2 PAM-1: 20; D2 ag-2: 0; D2 antag: 30*; D2 PAM-2: -4

What do the screens show for `Cn1c(=O)c2c(ncn2CC(N)=O)n(C)c1=O`?
D2 ag-1: 1; D2 PAM-1: 1; D2 ag-2: 2; D2 antag: 7; D2 PAM-2: -14

How did COc1ccc(C(=O)Nc2ccccc2SCc2cc(=O)n3nc(C)sc3n2)cc1OC do in these assays?
D2 ag-1: 0; D2 PAM-1: -2; D2 ag-2: 2; D2 antag: 1; D2 PAM-2: -6

How did COc1ccc(C[C@@H]2CN3C(=NC[C@@H]3Cc3ccc(O)cc3)N2C[C@H](C)NC(=O)CCC2CCCCC2)cc1 do in these assays?
D2 ag-1: -2; D2 PAM-1: -6; D2 ag-2: -3; D2 antag: -34; D2 PAM-2: -31

Results for CCC(C)(C)C1CCC2(CC1)NC(=O)N(CC(=O)NCCc1c[nH]c3ccccc13)C2=O (stereo not given) ?
D2 ag-1: -1; D2 PAM-1: -8; D2 ag-2: 2; D2 antag: 1; D2 PAM-2: -17

Results for Cc1ccc(NC(=O)CN2CCN(c3ccccn3)CC2)c(Cl)c1 ?
D2 ag-1: 0; D2 PAM-1: 2; D2 ag-2: -6; D2 antag: -16; D2 PAM-2: -5

How did COc1ccc(CC(NC(C)=O)C(=O)NC2CCN(c3nnnn3-c3ccccc3)CC2)cc1OC (stereo not given) do in these assays?
D2 ag-1: 1; D2 PAM-1: 1; D2 antag: -2

How did C/C(=N\OCc1ccc(C#N)cc1)c1ccccc1 do in these assays?
D2 ag-1: 0; D2 PAM-1: 11; D2 ag-2: 1; D2 antag: -5; D2 PAM-2: -3

How did COc1ccccc1N1CCN(CCc2n[nH]c(=S)n2-c2ccccc2)CC1 do in these assays?
D2 ag-1: 0; D2 PAM-1: -22; D2 ag-2: 2; D2 antag: 52*; D2 PAM-2: -21

What do the screens show for `Cc1ccc(S(=O)(=O)N2[C@@H](c3ccc(Cl)cc3)C(C(=O)O)=CC[C@H]2c2ccc(C(C)C)cc2)cc1`?
D2 ag-1: 0; D2 PAM-1: -25; D2 ag-2: 2; D2 antag: 39*; D2 PAM-2: -4

Results for CN(C)c1ccc(CNC(=O)C(Cc2ccccc2)NS(=O)(=O)c2ccc3c(c2)oc(=O)n3C)cc1 (stereo not given) ?
D2 ag-1: 0; D2 PAM-1: -10

What do the screens show for `C/C(N)=C(/C#N)C(=O)CSc1nnc(Nc2ccccc2)s1`?
D2 ag-1: -1; D2 PAM-1: 22; D2 ag-2: 10; D2 antag: 49*; D2 PAM-2: 10

What do the screens show for `CC(C)(C)C(=O)NCCc1nc2ccccc2n1CCCCOc1ccc(Cl)cc1`?
D2 ag-1: 1; D2 PAM-1: 5

Results for Nc1nonc1-n1nnc(C(=O)N/N=C/c2ccccc2Cl)c1CN1CCOCC1 ?
D2 ag-1: 0; D2 PAM-1: 43*; D2 ag-2: 4; D2 antag: 4; D2 PAM-2: -9

Results for Cc1ccsc1/C=N/NC(=O)c1nnn(-c2nonc2N)c1-c1ccc2c(c1)OCO2 ?
D2 ag-1: 1; D2 PAM-1: -6; D2 ag-2: -2; D2 antag: 2; D2 PAM-2: 0

Results for COc1ccccc1N1CCN(c2ccc(=O)n(CC(=O)Nc3ccc(F)c(F)c3)n2)CC1 ?
D2 ag-1: 0; D2 PAM-1: -21

Results for CCCC(=O)Nc1ccc(Oc2ccc(NC(=O)CCC)cc2)cc1 ?
D2 ag-1: 0; D2 PAM-1: 35*; D2 ag-2: 0; D2 antag: -16; D2 PAM-2: 12

What do the screens show for `Cc1ccc(NC(=O)/C(C#N)=C(\N)C(Cl)(Cl)Cl)nc1`?
D2 ag-1: 0; D2 PAM-1: 19; D2 ag-2: 0; D2 antag: 33*; D2 PAM-2: 1

What do the screens show for `COC(=O)Nc1cc([N+](=O)[O-])ccc1OC`?
D2 ag-1: 2; D2 PAM-1: 10; D2 ag-2: -1; D2 antag: -6; D2 PAM-2: -6
